Results: PubChem BioAssay AID1159580 (chemical genetic matrix, 2015)
Screen size: about 5,500 compounds; about 2,000 (36%) were called active. Not shown: some 18% with an inconclusive outcome. No stated cut-off is given here; in the data, active means normalized growth mostly below about 0.91 (no sharp cut-off); inconclusive means no clear call, values can overlap the other calls; inactive means mostly above about 0.92. The list shows a part of the results.

Assay: chemical genetic growth profiling, strain panel (AID 1159580);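 further: tested at 20 µM; growth read once vehicle control cultures reached saturation at 30 °C; 1 = growth at the plate median or of vehicle wells; lower values mean less growth of the strain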
Details: growth OD

Measured: normalized growth

CC(=O)NC(=O)/C(C#N)=C/N1CCN(Cc2ccccc2)CC1
inactive: S. cerevisiae deletion strains, locus YAL013W, strain DEP1, hits give low values 0.987 | S. cerevisiae deletion strains, locus YBR229C, strain ROT2, hits give low values 0.989 | S. cerevisiae deletion strains, locus YDL101C, strain DUN1, hits give low values 1.01 | S. cerevisiae deletion strains, locus YDL134C, strain PPH21, hits give low values 1.01 | S. cerevisiae deletion strains, locus YDR150W, strain NUM1, hits give low values 0.969 | S. cerevisiae deletion strains, locus YEL061C, strain CIN8, hits give low values 0.996 | S. cerevisiae deletion strains, locus YGR078C, strain PAC10, hits give low values 0.994 | S. cerevisiae deletion strains, locus YHR030C, strain SLT2, hits give low values 0.947 | S. cerevisiae deletion strains, locus YHR087W, strain rtc3, hits give low values 0.994 | S. cerevisiae deletion strains, locus YJR043C, strain POL32, hits give low values 0.976 | S. cerevisiae deletion strains, locus YJR075W, strain HOC1, hits give low values 1.01 | S. cerevisiae deletion strains, locus YKL190W, strain CNB1, hits give low values 1 | S. cerevisiae deletion strains, locus YLR039C, strain RIC1, hits give low values 1.01 | S. cerevisiae deletion strains, locus YLR058C, strain SHM2 (second series), hits give low values 0.988 | S. cerevisiae deletion strains, locus YLR085C, strain ARP6, hits give low values 1.07 | S. cerevisiae deletion strains, locus YLR262C, strain YPT6, hits give low values 0.982 | S. cerevisiae deletion strains, locus YML094W, strain GIM5, hits give low values 1.01 | S. cerevisiae deletion strains, locus YMR219W, strain ESC1, hits give low values 1 | S. cerevisiae deletion strains, locus YMR263W, strain SAP30, hits give low values 0.997 | S. cerevisiae deletion strains, locus YMR307W, strain GAS1, hits give low values 1.11 | S. cerevisiae deletion strains, locus YNL128W, strain TEP1, hits give low values 0.981 | S. cerevisiae deletion strains, locus YNL153C, strain GIM3, hits give low values 0.977 | S. cerevisiae deletion strains, locus YNL298W, strain CLA4 (second series), hits give low values 0.95 | S. cerevisiae deletion strains, locus YNL322C, strain KRE1, hits give low values 0.991 | S. cerevisiae deletion strains, locus YNR030W, strain Alg12, hits give low values 0.987 | S. cerevisiae deletion strains, locus YPL055C, strain LGE1, hits give low values 1.05 | S. cerevisiae deletion strains, locus YPL241C, strain CIN2, hits give low values 0.989 | S. cerevisiae deletion strains, locus YPR135W, strain CTF4, hits give low values 0.886 | S. cerevisiae strains, strain wild type, hits give low values 0.974

CC(=O)OC[C@H]1O[C@@H](Oc2cc(OC(C)=O)c3c(=O)cc(-c4ccc(OC(C)=O)cc4)oc3c2)[C@H](OC(C)=O)[C@@H](OC(C)=O)[C@@H]1OC(C)=O
inactive: S. cerevisiae deletion strains, locus YAL021C, strain ccr4, hits give low values 1.04 | S. cerevisiae deletion strains, locus YAL026C, strain drs2, hits give low values 1 | S. cerevisiae deletion strains, locus YAL030W, strain snc1, hits give low values 1.01 | S. cerevisiae deletion strains, locus YBL061C, strain skt5, hits give low values 0.981 | S. cerevisiae deletion strains, locus YBR009C, strain hhf1, hits give low values 0.998 | S. cerevisiae deletion strains, locus YBR023C, strain chs3, hits give low values 0.999 | S. cerevisiae deletion strains, locus YBR171W, strain sec66, hits give low values 0.981 | S. cerevisiae deletion strains, locus YBR231C, strain swc5, hits give low values 0.955 | S. cerevisiae deletion strains, locus YBR279W, strain paf1, hits give low values 0.997 | S. cerevisiae deletion strains, locus YCL011C, strain gbp2, hits give low values 1 | S. cerevisiae deletion strains, locus YCL016C, strain dcc1, hits give low values 1.06 | S. cerevisiae deletion strains, locus YCL069W, strain vba3, hits give low values 0.979 | S. cerevisiae deletion strains, locus YCR088W, strain abp1, hits give low values 0.989 | S. cerevisiae deletion strains, locus YDL005C, strain med2, hits give low values 0.977 | S. cerevisiae deletion strains, locus YDL040C, strain nat1, hits give low values 1.02 | S. cerevisiae deletion strains, locus YDR001C, strain nth1, hits give low values 1 | S. cerevisiae deletion strains, locus YDR069C, strain doa4, hits give low values 0.953 | S. cerevisiae deletion strains, locus YDR137W, strain rgp1, hits give low values 1.09 | S. cerevisiae deletion strains, locus YDR159W, strain sac3, hits give low values 0.963 | S. cerevisiae deletion strains, locus YDR195W, strain ref2 0.936 | S. cerevisiae deletion strains, locus YDR297W, strain sur2, hits give low values 0.988 | S. cerevisiae deletion strains, locus YDR334W, strain swr1, hits give low values 0.979 | S. cerevisiae deletion strains, locus YDR335W, strain msn5, hits give low values 0.989 | S. cerevisiae deletion strains, locus YDR392W, strain spt3, hits give low values 0.966 | S. cerevisiae deletion strains, locus YEL003W, strain gim4, hits give low values 0.979 | S. cerevisiae deletion strains, locus YEL037C, strain rad23, hits give low values 0.986 | S. cerevisiae deletion strains, locus YEL061C, strain CIN8 (second series), hits give low values 0.999 | S. cerevisiae deletion strains, locus YER015W, strain faa2, hits give low values 1 | S. cerevisiae deletion strains, locus YER016W, strain bim1, hits give low values 1.02 | S. cerevisiae deletion strains, locus YER111C, strain swi4, hits give low values 1.03 | S. cerevisiae deletion strains, locus YER155C, strain BEM2 (second series), hits give low values 0.985 | S. cerevisiae deletion strains, locus YFR010W, strain ubp6, hits give low values 0.975 | S. cerevisiae deletion strains, locus YGL167C, strain pmr1, hits give low values 0.992 | S. cerevisiae deletion strains, locus YGL173C, strain kem1, hits give low values 0.973 | S. cerevisiae deletion strains, locus YGL227W, strain vid30, hits give low values 0.995 | S. cerevisiae deletion strains, locus YGL240W, strain doc1, hits give low values 0.983 | S. cerevisiae deletion strains, locus YGL253W, strain hxk2, hits give low values 0.968 | S. cerevisiae deletion strains, locus YHR013C, strain ard1, hits give low values 1.01 | S. cerevisiae deletion strains, locus YHR027C, strain rpn1, hits give low values 1.01 | S. cerevisiae deletion strains, locus YHR142W, strain chs7, hits give low values 1.02 | S. cerevisiae deletion strains, locus YJL092W, strain hpr5, hits give low values 0.995 | S. cerevisiae deletion strains, locus YJL095W, strain BCK1 (second series), hits give low values 1.04 | S. cerevisiae deletion strains, locus YJL115W, strain asf1, hits give low values 0.98 | S. cerevisiae deletion strains, locus YJL129C, strain trk1, hits give low values 0.984 | S. cerevisiae deletion strains, locus YJL154C, strain vps35, hits give low values 0.98 | S. cerevisiae deletion strains, locus YJL164C, strain tpk1, hits give low values 1.02 | S. cerevisiae deletion strains, locus YJL166W, strain qcr8, hits give low values 0.989 | S. cerevisiae deletion strains, locus YJL187C, strain SWE1, hits give low values 1 | S. cerevisiae deletion strains, locus YKL160W, strain elf1, hits give low values 1.02 | S. cerevisiae deletion strains, locus YKR026C, strain gcn3, hits give low values 0.977 | S. cerevisiae deletion strains, locus YKR091W, strain srl3, hits give low values 0.999 | S. cerevisiae deletion strains, locus YLL001W, strain dnm1, hits give low values 0.947 | S. cerevisiae deletion strains, locus YLL026W, hits give low values 0.99 | S. cerevisiae deletion strains, locus YLL041C, strain sdh2, hits give low values 0.991 | S. cerevisiae deletion strains, locus YLR027C, strain aat2, hits give low values 0.981 | S. cerevisiae deletion strains, locus YLR221C, strain rsa3, hits give low values 0.971 | S. cerevisiae deletion strains, locus YLR258W, strain gsy2, hits give low values 1.01 | S. cerevisiae deletion strains, locus YLR262C, strain YPT6 (second series), hits give low values 0.998 | S. cerevisiae deletion strains, locus YLR320W, strain mms22, hits give low values 0.993 | S. cerevisiae deletion strains, locus YLR342W, strain FKS1, hits give low values 0.985 | S. cerevisiae deletion strains, locus YLR357W, strain rsc2, hits give low values 0.967 | S. cerevisiae deletion strains, locus YLR370C, strain arc18, hits give low values 0.981 | S. cerevisiae deletion strains, locus YLR384C, strain iki3, hits give low values 0.965 | S. cerevisiae deletion strains, locus YML120C, strain ndi1, hits give low values 0.998 | S. cerevisiae deletion strains, locus YMR058W, strain fet3, hits give low values 0.994 | S. cerevisiae deletion strains, locus YMR125W, strain sto1, hits give low values 1 | S. cerevisiae deletion strains, locus YMR129W, hits give low values 0.987 | S. cerevisiae deletion strains, locus YMR205C, strain PFK2, hits give low values 1.01 | S. cerevisiae deletion strains, locus YMR231W, strain pep5, hits give low values 0.969 | S. cerevisiae deletion strains, locus YNL071W, strain lat1, hits give low values 0.998 | S. cerevisiae deletion strains, locus YNL209W, strain ssb2, hits give low values 1 | S. cerevisiae deletion strains, locus YNL248C, strain rpa49, hits give low values 0.961 | S. cerevisiae deletion strains, locus YNL322C, strain KRE1 (second series), hits give low values 1.01 | S. cerevisiae deletion strains, locus YNR049C, strain mso1, hits give low values 0.989 | S. cerevisiae deletion strains, locus YOR001W, strain rrp6, hits give low values 0.953 | S. cerevisiae deletion strains, locus YOR070C, strain gyp1, hits give low values 1.06 | S. cerevisiae deletion strains, locus YOR080W, strain dia2, hits give low values 0.98 | S. cerevisiae deletion strains, locus YOR083W, strain WHI5, hits give low values 1.03 | S. cerevisiae deletion strains, locus YOR106W, strain vam3, hits give low values 1.01 | S. cerevisiae deletion strains, locus YOR265W, strain rbl2, hits give low values 0.992 | S. cerevisiae deletion strains, locus YOR270C, strain vph1, hits give low values 0.958 | S. cerevisiae deletion strains, locus YOR290C, strain snf2, hits give low values 1.12 | S. cerevisiae deletion strains, locus YPL051W, strain arl3, hits give low values 0.981 | S. cerevisiae deletion strains, locus YPL078C, strain atp4, hits give low values 1.03 | S. cerevisiae deletion strains, locus YPL106C, strain sse1, hits give low values 1.01 | S. cerevisiae deletion strains, locus YPL240C, strain hsp82, hits give low values 0.989
